This is an account of results in PubChem BioAssay (NCATS).

Inconclusive results are not listed. Unmarked numbers belong to inactive results. Calls of active or inactive are those of the source. The call rests on the fitted dose curve; in most records, active means well fitted cell-killing curve with a large enough effect; inconclusive means small, poorly fitted or top-dose-only effect; inactive means no such curve, though single readings can be large or run the other way.
Potency means the concentration at half of the fitted maximal effect.

The experiment is described as follows: qHTS of pediatric cancer cell lines to identify multiple opportunities for drug repurposing: Primary screen for SJ-GBM2 cells (AID 1347091).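 On activity change, negative = cytotoxic: plate controls were DMSO neutral control for no effect and bortezomib for full effect.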 The note with it: SJ-GBM2 viability, CellTiter-Glo luminescence, 48 h; series mostly up to 46 µM; activity change, negative = cytotoxic: at the top concentration. The method in brief:
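Cell viability, CellTiter-Glo luminescence; 500-1,000 cells/well, 8- or 11-point titration, 48 h compound exposure at 37 degrees C, 5% CO2. Controls: DMSO neutral, bortezomib 2.3 µM final as positive.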
On the technique in general: Quantitative high-throughput screening tests each substance at several concentrations.
Take `COCC1(CO)C(=O)C2CCN1CC2` (stereo unspecified): the Potency was 2090 nM (active). On the same count and under the same terms, for `O=S(=O)(CC1CS1)c1ccc(Oc2ccccc2)cc1` (stereo unspecified) the value was 26400 nM (active).

In the case of `COc1ccc(CC2NCCc3cc(OC)c(OC)cc32)cc1OC` (stereo unspecified), the “activity change, negative = cytotoxic” value was 14.4%. In the case of `CCN1CCN(C(=O)Cc2ccc(Nc3ncc(F)c(Nc4ccc(C(=O)Nc5ccccc5Cl)cc4)n3)cc2)CC1`, the Potency is 2350 nM (active).

`CC(=O)N(C)c1cccc(-c2ccnc3c(C(=O)c4cccs4)cnn23)c1`: the “activity change, negative = cytotoxic” value is 30.6%. On to `O=C(N[C@@H](COc1ccc2[nH]c(=O)[nH]c2c1)c1ccccc1)c1cccn(Cc2ccc(F)c(F)c2)c1=O`, for which the Potency is 20900 nM (active). As to `CCCN(CCC)c1c([N+](=O)[O-])cc(S(N)(=O)=O)cc1[N+](=O)[O-]`, the Potency is 43300 nM (active). In the case of `O=c1cccc2n1CC1CNC[C@H]2C1`, the Potency is 5900 nM (active). On to `O=[N+]([O-])c1cc([N+](=O)[O-])c2ccccc2c1`, for which the “activity change, negative = cytotoxic” value was 53.8% [at 92.7 µM]. Turning to `O=[N+]([O-])c1c2ccccc2cc2ccccc12`, the “activity change, negative = cytotoxic” value was 10.2% [at 92.7 µM]. As for `Cc1ccccc1-n1c(Cn2cnc3c(N)ncnc32)nc2cccc(C)c2c1=O`, the Potency is 187 nM (active). On to `CC(=Cc1csc(C)n1)[C@@H]1C[C@H]2O[C@]2(C)CCC[C@H](C)[C@@H](O)[C@@H](C)C(=O)C(C)(C)[C@@H](O)CC(=O)O1`, for which the Potency was 29.6 nM (active). Take `CC(C)[C@]12O[C@@H]1[C@@H]1O[C@]13[C@]1(O[C@H]1C[C@@H]1C4=C(CC[C@@]13C)C(=O)OC4)[C@H]2O`: the Potency is 1 nM (active). Consider `CCc1c(C(=O)C(N)=O)c2c(OCC(=O)O)cccc2n1Cc1ccccc1`, for which the “activity change, negative = cytotoxic” value is 3.52%. The same measure, in the same setting: for `O=C1CCC[C@@H]2[C@H]3CCCN4CCC[C@@H](CN12)[C@@H]34` the value was 5.44%. Take `CC(=O)O[C@@]12CO[C@H]1C[C@H](O)[C@@]1(C)C(=O)[C@H](O)C3=C(C)[C@@H](O)C[C@@](O)([C@@H](OC(=O)c4ccccc4)[C@@H]21)C3(C)C`: the Potency was 1480 nM (active). Still for that read-out and setting: for `CC(=Cc1csc(C)n1)[C@@H]1C[C@H]2O[C@@H]2CCC[C@H](C)[C@@H](O)[C@@H](C)C(=O)C(C)(C)[C@@H](O)CC(=O)O1` the value was 1 nM (active); for `CCCCCC[C@H]1C(=O)O[C@H](C)[C@H](NC(=O)c2cccc(NC=O)c2O)C(=O)O[C@@H](C)[C@@H]1OC(=O)CC(C)C`, 187 nM (active).

Consider `c1cc2ccc3cccc4ccc(c1)c2c34`, for which the “activity change, negative = cytotoxic” value is 15.8% [at 92.7 µM]. In the case of `CC[C@H]1C=CC=CC[C@@H](C)[C@H](O)[C@@](C)(O)C(=O)[C@@H](C)[C@H](O)[C@@H](C)C(=O)[C@@H](C)[C@H](O)[C@@H](C)C=CC(=O)O[C@@H]2[C@@H](C)[C@H](CC1)O[C@]1(CC[C@H](C)[C@H](C[C@@H](C)O)O1)[C@H]2C`, the Potency is 264 nM (active).

With `C[C@H]1CCCC=CC2C[C@H](O)C[C@@H]2[C@H](O)C=CC(=O)O1` (stereo partly specified), the Potency was 1 nM (active).
